Reference: ChEMBL document CHEMBL3988442, “University of Dundee, Small-Polar-MMV Screening Library” (2021)
Hit rate of the full screen: of about 48,000 compounds, about 13,000 (27%) showed an effect of 50% or more. The list shows a part of the results.

What follows are compounds tested on Wolbachia pipientis (assay: Anti-Wolbachia Cell-Based Screen). Details: 5 µM.
Type: functional
Set-up: scale not given: in the data most compounds retested in dose-response had high values

Structure (SMILES)	Percent Effect [%]
Cc1ccc(F)cc1S(=O)(=O)NCc1[nH]ncc1Br	-6.756
Cc1nn(C)cc1-c1cc(C(=O)NCC(C)(C)c2ccccc2F)n[nH]1	89.7
Cc1nc(CNC(=O)N(Cc2ccccc2)CC(C)(C)O)oc1C	-21.53
CC1=N[C@@]2(CC[C@@H]3CN(C(=O)NC(C)C)C[C@@H]32)C(=O)N1CC(C)C	1.346
CC1=C[C@@H](CNS(C)(=O)=O)[C@H](C(C)C)C[C@H]1CC(=O)NCCN(C)C	5.044
OCC(O)CSCc1ccc(F)cc1Cl (centres undefined)	-2.217
COC1CCN(S(=O)(=O)N2CC[C@@](O)(C3CCC3)[C@H](C)C2)CC1	-8.21
Cc1occc1C(=O)N1CCC2(CCC(=O)N(CC(N)=O)C2)CC1	0.6674
Cc1nn(C)c(Cl)c1C1CCCN1C(=O)c1cc[nH]n1 (centres undefined)	-2.963
CCc1nnc2n1CCN(Cc1csc(Cc3ccccc3)n1)C2	110.3
Cc1csc(C2(NCC(O)COc3ccc(F)cc3)CCC2)n1 (centres undefined)	-11.72
O=S(=O)(NCc1ccccc1Cn1cncn1)C1CCCC1	4.456
Cc1nnc2n1CCN(Cc1c(Cl)ccc3cccnc13)C2	-10.28
CCN(CC)C(=O)c1ccc(Cl)c(NC(=O)c2cc[nH]n2)c1	48.61
O=C(NCCCNc1ccc(C(F)(F)F)cn1)c1ccc(F)cc1Br	166.7
CN(C)C(=O)CN1CCC2(CCCN(Cc3ccoc3)C2)C1=O (centres undefined)	-23.42
N#Cc1cccc(C(=O)N2CCc3c(COCC4CC4)cncc3C2)c1.O=C(O)C(F)(F)F	-0.2698
O=C(Cc1ccccc1)NCc1ccc(-c2ccccc2C(=O)O)cn1	101.1
CCC(CNC(=O)COC)Oc1cccc(F)c1 (centres undefined)	-17.35
CC(C)Cc1noc(CN(C)c2ncccn2)n1	119.3
Cn1ccnc1C(=O)N[C@@H]1CN(Cc2ccc(F)cc2)[C@@H]2CCCO[C@@H]21.O=C(O)C(F)(F)F	106
CCc1nc(CN2CCN(C(=O)c3cc(C)no3)CC2)cs1	6.247
O=C(COc1cccc(F)c1)N1C[C@H](CO)C[C@H](CN2CCCC2)C1	-0.9347

Structure (SMILES)	Percent Effect [%]
CCCn1cc(C(=O)NC(CC(=O)O)c2ccccc2F)c(C)n1 (centres undefined)	-6.071
CC(C)C(NC(=O)NCCNc1ccccn1)c1cccs1 (centres undefined)	-3.383
Cc1cc(-c2noc(C3CCS(=O)(=O)C3)n2)ccc1F (centres undefined)	-6.108
CCOc1ncccc1C(=O)N(C)C1CCN(c2ccccn2)CC1	144.5
CC(C)CC(=O)N1CCN(C(=O)N(C)C)CC2(CC(=O)N(C)C2)C1 (centres undefined)	-13.83
COC[C@@]12CCC[C@@H]1CN(C(=O)COC1CCCC1)C2	116
CN(Cc1cccs1)C(=O)CN1CCCCC1Cn1cncn1 (centres undefined)	-8.193
O=C(COC1CCCC1)N1CC[C@H]2OCC[C@@]2(COCC2CC2)C1	5.898
N#Cc1cccnc1N1CCCC(CO)(Cc2ccc(F)cc2)C1 (centres undefined)	-22.45
Cc1cnn(C2CCCN(C(=O)CCc3ccncc3)C2)c1 (centres undefined)	119.7
Cc1ccc(-n2nnc(C(=O)NC(C)C)c2C2CC2)cc1	124.2
COCCOC1CCN(C(=O)NCc2coc3ccccc23)CC1	-1.148
CCN1CCN(C2CCN(Cc3noc(C)n3)CC2)C1=O	2.974
CNc1nccc(-c2cn(C)nc2C)n1	5.366
Cc1ccc(CN(C)C(=O)Cn2nc(-c3ccc(F)cc3)oc2=O)cc1	-26.69
O=C(NCC1(O)CCc2ccccc21)Nc1ccc2c(c1)OCO2 (centres undefined)	-4.749
O=C(Cn1cccnc1=O)NCC1Cc2ccccc2O1 (centres undefined)	-8.588
CC(C)(CNC(=O)OC(C)(C)C)NC(=O)C1CC(=O)N(C2CC2)C1 (centres undefined)	10.96
CCOc1cc(CNC(=O)c2cc(-c3ccccn3)no2)ccn1	-5.804
Cc1cc(C)n(CNc2nonc2C(N)=O)n1	109.2
COCCN(Cc1ccc(F)cc1Cl)C(=O)c1ccccn1	-0.554
CC(C)(C)OC(=O)N1CCN(S(C)(=O)=O)C2(CCCCC2)C1	138.8
O=C(CCNCc1cccc(O)c1)N1CCc2sccc2C1	2.464

Structure (SMILES)	Percent Effect [%]
CCN(C)Cc1n[nH]c(=O)n1-c1cc(F)ccc1C	106.9
COC(=O)CCN1CCCC1c1cccc2c1OCCO2 (centres undefined)	6.335
c1cncc(O[C@H]2COCCN(CC3CC3)C2)c1	-6.13
O=C(O)C(F)(F)F.c1cc(CN2Cc3nnn(CC4CC4)c3C(COCC3CC3)C2)co1 (centres undefined)	1.787
c1ccc(-c2cnc(CN3CCn4c(nnc4C4CC4)C3)o2)cc1	-9.736
CCn1ccnc1CN(C)CC1CCCN1c1cccnn1 (centres undefined)	7.087
COCCN1C(=O)CCC12CCCN(c1ncc(F)cn1)CC2 (centres undefined)	-9.893
Cn1cnnc1S(=O)(=O)C1CCN(C(=O)c2ccsc2)CC1	-15.33
Cc1ccc(C(=O)N2CC[C@H]3[C@@H]2CCC(=O)N3c2cccnc2)o1.O=C(O)C(F)(F)F	-21.39
Cc1n[nH]c(C2CN(Cc3csc(C4CCCCC4)n3)CCO2)n1 (centres undefined)	-9.689
Cc1nccn1-c1cncc(C2CCCN2Cc2ccccc2)n1 (centres undefined)	97.46
Cn1cnnc1CNC(=O)c1ccc(Br)cc1O	-16.68
CCc1ccc(C(=O)NC(C)c2ccc(S(C)(=O)=O)c(F)c2)o1 (centres undefined)	2.681
CCOCC1CN(C(=O)c2cccs2)Cc2nn(C)cc21 (centres undefined)	-4.192
Cc1ccc(CNC(=O)N2CCN(S(C)(=O)=O)CC2)n1C	-9
CCOc1ccccc1-n1c(C2CC2)n[nH]c1=O	101.4
CC(C)c1nc(CC(=O)N(C)Cc2ccc3c(c2)OCO3)cs1	-4.138
COc1ncc(NC(=O)Nc2cc(C)ccc2OC)cn1	7.981
Cc1c(C(=O)N(CCN(C)C)Cc2ccccn2)oc2ccccc12	-10.28
N#Cc1cccc(CN2CC[C@@H]3CN(c4ncccn4)CCO[C@@H]3C2)c1.O=C(O)C(F)(F)F	115.7
O=C(NCC(F)(F)F)C(c1cccnc1)N1CCCC1 (centres undefined)	-5.02
CCN(CC1CCOCC1)C(=O)Cn1ccccc1=O	-19.1
O=C(NC[C@@H]1CCCO1)c1cc(Br)cnc1N1CCCCC1	112.6

Structure (SMILES)	Percent Effect [%]
CC(=O)N1CCO[C@@H]2CN(S(=O)(=O)C3CC3)CC[C@@H]2C1	114.1
O=C(O)C(F)(F)F.O=C(c1ccoc1)N1CCO[C@]2(CCC[C@@H]2COCc2cccnc2)C1	-7.34
COc1ncccc1CN1CCc2[nH]cnc2C1CCSC (centres undefined)	-5.01
O=c1c(CN2CCCCCC2)coc(O)c1CN1CCCCCC1	87.67
Cc1ccc(N2CCCC(N(C)Cc3cc(C)on3)C2)nn1 (centres undefined)	-10.05
N#Cc1ccc(N2CCCN(c3nccs3)CC2)nc1	-14.61
CCC1=N[C@@]2(CC[C@@H]3CN(CC(=O)N(C)C)C[C@@H]32)C(=O)N1CC1CC1.O=C(O)C(F)(F)F	-4.089
Cc1ccc2c(c1)CCCN2C(=O)c1cncc(Br)c1	3.118
CNC(=O)NC(=O)CNc1cc(C(=O)OC)cc(C(F)(F)F)c1	1.326
CC(NC(=O)CCOc1ccccc1Cl)c1nnc2n1CCC2 (centres undefined)	1.83
O=C(NCc1cc2n(n1)CCCNC2)C1(c2ccc(Cl)cc2)CCC1	14.56
CN(C)CCN1C(=O)CC[C@@H]2[C@H]1CCN2C(=O)c1ccc(C#N)cc1.O=C(O)C(F)(F)F	-26.6
CCOc1ccc(S(=O)(=O)NCCCc2ccc(N(C)C)cc2)cc1C	28.94
Cc1noc(C)c1CC(=O)NCCN1CCN(S(C)(=O)=O)CC1	-3.578
COc1ccc(-c2nc(CNCCn3cccn3)cs2)cc1	30.25
Cc1noc(C)c1CN1CC[C@H]2OCC[C@@H](C(=O)N3CCCO3)[C@H]2C1	-12.4
Oc1cc(CNCCCN2CCCC2)nc2ccc(F)cc12	15.84
c1ccc(OCCCn2ccnc2-c2cn(C3CCNCC3)nn2)cc1	87.94
O=C(CSCC1CC1)N1CCC2(CCCN(C3CCOCC3)C2=O)C1 (centres undefined)	90.41
Cn1cc(CN2CCC3(CCCN(Cc4ccccn4)C3)CC2)cn1	-1.039
